The list is not random: actives were taken first. Their share in the collection is about 4.3%.
KKLEB cytotox: reduces viability of KKLEB cystic fibrosis airway cells; KKLEB CF airway cells viability, ATPlite luminescence, overnight; stronger effect = lower value; cells stimulated with P. aeruginosa culture filtrate; activity change (cytotoxicity), % at 5 µM; 360,000 compounds, 0.36% hits; AID 602141;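 active = corrected activity change at or below -50% at 5 µM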
HIF-2a inh: inhibitors of HIF-2a; 786-0 RCC cells HIF-2a reporter, luciferase luminescence, overnight; inhibition, % at 18.8 µM; AID 624352; 360,000 compounds, 0.72% hits;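 active = inhibition of the luminescence signal of 40% or more relative to plate controls, in a single-dose primary screen at 18.75 µM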
CHOP inh: CHOP inhibition in unfolded protein response; inhibition, % at 10 µM; AID 2732; 220,000 compounds, 3.8% hits; CHO-K1 CHOP-promoter luciferase, tunicamycin-induced, 15-18 h;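 active = compounds that reduced the stress-induced luciferase reporter signal by more than about 70% of percent inhibition, limit read from the data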
CF NFkB block: cystic fibrosis NF-kB activation inhibition; inhibition, % at 5 µM; KKLEB NF-kB-GFP reporter, PAF-induced, GFP fluorescence overnight; 360,000 compounds, 0.86% hits; AID 588850;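 active = at least 50% inhibition at 5 µM, scaled per plate between neutral and stimulator controls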;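 note: PAF is a Pseudomonas aeruginosa culture filtrate used as stimulus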
Peg3 prom inh: inhibitors of Peg3 promoter. HeLa PEG-Prom luciferase reporter, luminescence, overnight. inhibition, % at 20 µM. 360,000 compounds, 1.7% hits. AID 588405;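 active = inhibition of at least 50% at 20 µM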
MITF TRPM1 inh: inhibitors of MITF-driven TRPM1 promoter in melanoma cells. SK-MEL-5 TRPM1 promoter luciferase, 24 h. inhibition, % at 12.5 µM. 330,000 compounds, 0.83% hits;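 active = mean inhibition across replicates of 60% or more, whatever share of single replicates reaches that level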
Each line names hits and unclear results; the compound was inactive in the other large screens.

Cc1ccc(Nc2nc(-c3c(C)nc4ccccn34)cs2)cc1	CHOP inh 85
Cc1ccc(C)c(NC(=O)CN(C)C(C)C(=O)N2CC(C)CC(C)C2)c1 (configuration not stated)	none (no result: CHOP inh)
CC(C)n1cnc2c(NCc3ccc(S(N)(=O)=O)cc3)nc(NCc3ccc(S(N)(=O)=O)cc3)nc21	none
COc1ccc(C)cc1N(CC(=O)Nc1ccc(S(=O)(=O)N2CCCC2)cc1)S(C)(=O)=O	none (no result: CHOP inh)
COc1ccc(NS(=O)(=O)c2cccc(NC(=O)c3ccc(S(=O)(=O)N4CCCCCC4)cc3)c2)cc1	CHOP inh 75
O=C(NC1CCCCC1)C(c1cccnc1)N(C(=O)CCl)c1ccc(F)cc1 (configuration not stated)	CHOP inh 88.1, Peg3 prom inh 68.6, MITF TRPM1 inh 86.5
Oc1c(C(Nc2cccc(C(F)(F)F)c2)c2ccncc2)ccc2cccnc12 (configuration not stated)	MITF TRPM1 inh 65
Cc1cc(NC(=O)COC(=O)c2ccc(OC(F)(F)F)cc2)no1	none (no result: CHOP inh)
C=CCN1C(=O)C(CC(=O)Nc2ccc(OCCC)cc2)N(CCCN2CCN(Cc3ccccc3)CC2)C1=S (configuration not stated)	CHOP inh 94, Peg3 prom inh 52
O=C(COC(=O)CCSc1ccccc1Cl)Nc1ccc(F)cc1F	CHOP inh 72
CC(NC(=O)C(=O)NCCC1=CCCCC1)c1ccccc1 (configuration not stated)	CHOP inh 95
CN(C)c1ccc(C=c2c3cc(O)ccc3n3c2cc(-c2ccccc2)[n+]3C)cc1	MITF TRPM1 inh 90 (no result: CHOP inh)
CCN(CC(=O)Nc1c(F)cccc1F)C(=O)COc1cccc2c1OC(C)(C)C2	none (no result: CHOP inh)
O=C(Nc1ccc(NC(=O)c2cc3ccccc3o2)cc1)c1ccc2c(c1)OCCO2	CHOP inh 72.4, Peg3 prom inh 77.7
CCOc1ccc(NC(=O)Nc2cc(C(C)C)ccc2C)cc1	CHOP inh 93
COc1ccc(OC)c(NC(=O)CSc2ncnc3c2cnn3-c2ccccc2Cl)c1	CHOP inh 80
O=c1oc(Cl)c(Cl)c2ccccc12	MITF TRPM1 inh 90
Cc1cc2nc(-c3ccco3)c(Cc3ccccc3C(F)(F)F)n2c(C)c1Br	none (no result: KKLEB cytotox, CHOP inh, CF NFkB block, Peg3 prom inh, MITF TRPM1 inh)
[O-][n+]1onc2c1CCc1c-2nn(-c2ccccc2Cl)[n+]1[O-]	CHOP inh 96
COCCNC(=O)CSc1cc(-c2ccccc2)c2ccc(OC)cc2n1	none
CCCOc1ncnc2c1[nH]c1ccc(OC)cc12	none
COc1ccc(C)cc1S(=O)(=O)NC(C)C(=O)Nc1ccc2c(c1)OCO2 (configuration not stated)	none (no result: CHOP inh)
Cc1ccc(S(=O)(=O)N2CCN(C(=O)CSc3ccc(Cl)cc3)CC2)cc1	none (no result: CHOP inh)
COc1ccccc1C(=O)Nc1ccnn1C1CCN(C(=O)c2ccoc2C)CC1	none (no result: CHOP inh)
OC12CCCCC1C(c1ccc3c(c1)OCO3)N(Cc1cccc(F)c1)CC2 (configuration not stated)	none
O=C(Nc1ccc(F)cc1)c1nn(-c2ccccc2)c(=O)cc1Cl	Peg3 prom inh 99
O=[N+]([O-])c1ccc(-[n+]2nc(-c3ccccc3)nn2-c2ccccc2)cc1	KKLEB cytotox -53 (no result: CHOP inh)
CCC(NS(=O)(=O)c1ccc(OC)cc1)C(=O)NCCc1ccccc1 (configuration not stated)	none (no result: CHOP inh)
CCOC(=O)C1CC(c2ccc(Cl)cc2)=NNC1=O (configuration not stated)	none
O=C(Nc1ccccc1SC(=O)c1ccccc1)c1ccccc1	none (no result: CHOP inh, MITF TRPM1 inh)
Cc1c([N+](=O)[O-])cc(C(=O)Nc2ccc(Cc3ccncc3)cc2)cc1[N+](=O)[O-]	CHOP inh 77
COc1cccc(OCCNC(=O)CSc2ccc(C(F)(F)F)cc2[N+](=O)[O-])c1	CHOP inh 84.7
Cc1cc2c(N=NC(=O)C3CC3c3ccccc3)c(O)[nH]c2cc1Br (configuration not stated)	CHOP inh 70.5
Cc1ccc2ncccc2c1NS(=O)(=O)c1ccccc1	CHOP inh 82.2
Cn1nc(C(F)(F)F)c(-c2ccc(F)cc2)c1NC(=O)c1ccco1	none
COc1cc(/C=C2\SC(N)=NC2=O)ccc1O	CF NFkB block 73 (no result: CHOP inh)
CC(=O)Nc1ccc(S(=O)(=O)NC2=C(N3CCN(C)CC3)C(=O)c3ccccc3C2=O)cc1	MITF TRPM1 inh 83 (no result: CHOP inh)
CCOC(=O)c1c(NC(=O)COC)sc(C)c1C	none
CCCn1c2c(c(=N)c3c1CCC3)CCC2	none
CSc1cccc(NC(=O)c2cnn3ccccc23)c1	none

Screening results (PubChem BioAssay)
